Reference: PubChem BioAssay (Tox21)
Unmarked numbers belong to inactive results. Records with an inconclusive call do not appear. Entries that show only a call come without a potency. Calls of active or inactive are those of the source. Unless noted, calls follow the shape of the dose curve; as a rule, active = well fitted curve in the direction sought with a large enough effect in the repeat runs; inconclusive = weak or mixed curves; inactive = no such curve, though single readings can be large; an effect the other way counts as inactive or inconclusive.

How the values were obtained:
[1] = qHTS assay to identify small molecule antagonists of the estrogen related receptor (ERR) signaling pathway from Tox21 library - cell viability counter screen (AID 1224834); also: nearly all actives have a fitted effect of over 30% in size; also: potency is read from the fitted curve at half-maximal effect
How it was run: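 After 17.5 h of compound exposure at 37 C, ERR cells are incubated with CellTiter-Fluor for 30 min and fluorescence intensity serves as the viability measure.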

[2] = target: Luciferin 4-monooxygenase (Photinus pyralis) (UniProt P08659); experiment: qHTS assay to identify small molecule inhibitors of firefly luciferase (AID 1224835); also: nearly all actives have a fitted effect of over 25% in size; also: potency is read from the fitted curve at half-maximal effect
Sequence of Luciferin 4-monooxygenase (Photinus pyralis) (P08659 whole entry, looked up): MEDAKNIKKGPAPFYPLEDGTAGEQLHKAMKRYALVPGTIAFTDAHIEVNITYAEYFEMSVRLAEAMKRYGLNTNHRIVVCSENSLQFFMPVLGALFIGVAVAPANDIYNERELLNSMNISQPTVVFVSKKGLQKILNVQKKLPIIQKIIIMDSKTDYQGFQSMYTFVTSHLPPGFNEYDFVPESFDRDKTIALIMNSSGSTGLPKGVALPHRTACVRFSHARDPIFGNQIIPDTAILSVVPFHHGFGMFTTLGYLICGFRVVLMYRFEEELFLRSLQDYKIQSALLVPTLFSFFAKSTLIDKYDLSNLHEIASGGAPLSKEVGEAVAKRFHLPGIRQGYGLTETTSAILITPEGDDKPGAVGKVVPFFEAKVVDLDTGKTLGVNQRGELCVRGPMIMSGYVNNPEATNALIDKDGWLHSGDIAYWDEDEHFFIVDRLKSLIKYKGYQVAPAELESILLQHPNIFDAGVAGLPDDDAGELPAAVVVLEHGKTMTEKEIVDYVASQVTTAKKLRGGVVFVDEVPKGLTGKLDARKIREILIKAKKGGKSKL
How it was run: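 Inhibition of purified Photinus luciferase is measured by luminescence. Substrate levels (D-luciferin, ATP) sit at their KM values. Each compound is tested in a concentration series.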

[3] = qHTS assay to identify small molecule agonists of the constitutive androstane receptor (CAR) signaling pathway - cell viability counter screen (AID 1224836); also: nearly all actives have a fitted effect of over 45% in size
How it was run: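 HepG2-CYP2B6-hCAR, 2500 cells/well, 4 h pre-incubation; cpd 15 conc + PK11195 0.75 uM final; 23 h, 37 C/5% CO2; CellTiter-Fluor, fluorescence.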

[4] = qHTS assay to identify small molecule antagonists of the constitutive androstane receptor (CAR) signaling pathway - cell viability counter screen (AID 1224837); also: nearly all actives have a fitted effect of over 45% in size; also: potency is read from the fitted curve at half-maximal effect
How it was run: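 Counter screen run in HepG2-CYP2B6-hCAR cells: 4 hr settle, compound titration (15 concentrations) with 50 nM CITCO, 23 hr at 37 C/5% CO2, CellTiter-Fluor fluorescence.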

[5] = qHTS assay to identify small molecule antagonists of the estrogen related receptor signaling pathway with the pleiotropic PPARgamma coactivator (PGC) from Tox21 10K library (AID 1224841; call rule not given here; also: actives are mostly falling curves and most rising ones were filed inactive; nearly all actives have a fitted effect of over 50% in size)
How it was run: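 qHTS antagonist format: PGC/ERR cells, 2k/well, compound in DMSO by pin transfer after 6 h attachment, 18 h treatment at 37 C, One-Glo luminescence read at 30 min.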

[6] = qHTS assay to identify small molecule agonists of the estrogen related receptor signaling pathway with the pleiotropic PPARgamma coactivator (PGC) from Tox21 10K library (AID 1224842); also: nearly all actives have a fitted effect of over 15% in size
How it was run: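 Luminescence from One-Glo (30 min, room temperature) measured after PGC/ERR cells had 18 h at 37 C with pinned compound (23 nL in DMSO). Cells had been seeded at 2,000 per well and pre-incubated 6 h.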

[7] = target: Thyrotropin receptor (Homo sapiens) (UniProt P16473); experiment: qHTS assay to identify small molecule agonists of the thyroid stimulating hormone receptor (TSHR) signaling pathway (AID 1224843; calls by dose curve; also: nearly all actives have a fitted effect of over 45% in size)
Sequence of Thyrotropin receptor (Homo sapiens) (P16473 whole entry, looked up): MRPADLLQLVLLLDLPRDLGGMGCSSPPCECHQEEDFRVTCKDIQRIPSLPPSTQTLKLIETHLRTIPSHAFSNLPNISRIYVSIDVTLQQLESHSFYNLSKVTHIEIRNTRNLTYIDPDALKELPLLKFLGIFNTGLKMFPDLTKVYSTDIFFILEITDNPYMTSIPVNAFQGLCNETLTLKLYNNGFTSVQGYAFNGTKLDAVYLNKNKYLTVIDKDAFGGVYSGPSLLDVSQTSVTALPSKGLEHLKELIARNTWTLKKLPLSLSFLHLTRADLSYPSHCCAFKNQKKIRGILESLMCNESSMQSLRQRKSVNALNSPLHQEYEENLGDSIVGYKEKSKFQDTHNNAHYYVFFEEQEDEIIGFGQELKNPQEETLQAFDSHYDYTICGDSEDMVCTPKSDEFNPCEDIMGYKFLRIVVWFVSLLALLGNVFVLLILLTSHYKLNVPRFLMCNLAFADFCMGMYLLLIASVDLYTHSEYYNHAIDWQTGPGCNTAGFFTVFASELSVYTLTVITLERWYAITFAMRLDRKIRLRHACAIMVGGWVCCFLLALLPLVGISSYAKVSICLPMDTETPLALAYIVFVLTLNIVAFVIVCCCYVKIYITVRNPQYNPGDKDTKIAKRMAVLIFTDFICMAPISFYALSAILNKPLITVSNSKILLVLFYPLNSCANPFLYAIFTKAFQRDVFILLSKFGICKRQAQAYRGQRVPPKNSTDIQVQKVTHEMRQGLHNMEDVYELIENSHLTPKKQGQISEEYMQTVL
How it was run: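 HEK293 cells stably bearing the thyrotropin receptor were plated at 800 cells/well and challenged with compound (30 min, RT). Accumulated cAMP was quantified via cAMP-d2 competing for cryptate-tagged antibody.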

[8] = qHTS assay to identify small molecule agonists of the hypoxia (HIF-1) signaling pathway - cell viability counter screen (AID 1224844; calls by dose curve; also: nearly all actives have a fitted effect of over 50% in size; also: potency is read from the fitted curve at half-maximal effect)
How it was run: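 Cells (HRE-bla ME-180, 2,000 per well) sat 5 hrs at 37C, got compound for 17 hrs, were read for CCF4-AM FRET, and were finally lysed with CellTiter-Glo for a 30 min room-temperature luminescence read.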

[9] = qHTS assay to identify small molecule agonists of H2AX (AID 1224845; active = well fitted activation curve with a large enough effect in the signal ratio in the repeat runs, not every such curve was filed as active; the % refers to the signal ratio)
How it was run: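 Phospho-H2AX Ser139 measured by HTRF (ex 320 nm; em 665 and 620 nm) after 24 hr antibody incubation. Compounds, 15 concentrations, 0.76% DMSO, were applied to CHO-K1 cells for 3hr at 37C before lysis.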

[10] = qHTS assay to identify small molecule agonists of the hypoxia (HIF-1) signaling pathway (AID 1224846; active = well fitted activation curve with a large enough effect in the signal ratio in the repeat runs, not every such curve was filed as active; the % refers to the signal ratio)
How it was run: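 A low-serum medium (0.5% dialyzed FBS) holding 2,000 HRE-bla ME-180 cells per well is preincubated for 5 hrs, dosed with compounds by pintool, and kept a further 17 hrs at 37C, 5% CO2 before CCF4-AM FRET detection of beta-lactamase.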

[11] = qHTS assay to identify small molecule agonists of H2AX - cell viability counter screen (AID 1224847; calls by dose curve;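 also: wild-type CHO-K1 cells; top concentration of the series differs between compounds; nearly all actives have a fitted effect of over 30% in size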)
How it was run: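 Cells plated first: CHO-K1, 1000 per well in 10% FBS medium, incubated overnight at 37C. Then 15-point compound titration added (final DMSO 0.76%) for 3 hr. Finally CellTiter-Glo added and luminescence read.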

[12] = qHTS assay to identify small molecule antagonists of the estrogen related receptor (ERR) signaling pathway from Tox21 library (AID 1224848); also: nearly all actives have a fitted effect of over 50% in size
How it was run: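 Reading was by luminescence 30 min after ONE-Glo addition. Before that, ERR cells at 2,000 per well had rested 6 h at 37 C/5% CO2 and then received pin-tooled compounds in DMSO for 18 h at 37 C.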

[13] = qHTS RealTime-Glo MT Cell Viability Assay in HepG2 cells - 24 hour (AID 1224867); also: nearly all actives have a fitted effect of over 50% in size
How it was run: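 Tox21 10K library screened in qHTS format on HepG2 cells carrying RealTime-Glo reagents. Compounds were added after a 5 h preincubation, and the luminescent signal from continuous culture was measured repeatedly during 40 h treatment.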

[14] = qHTS RealTime-Glo MT Cell Viability Assay in HEK293 cells - 32 hour (AID 1224868); also: nearly all actives have a fitted effect of over 50% in size; also: potency is read from the fitted curve at half-maximal effect; as to activity change, negative = cytotoxic: top concentration of the series differs between compounds
How it was run: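 Luminescence generated by NanoLuc from substrate produced by living HEK293 cells served as the viability signal. Each value reflects the reading at its stated time point during continuous 40 h compound exposure at 37 C.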

[15] = A CellTox Green Cytotoxicity Assay to monitor cytotoxicity in HEK293 cells - 0 hour (AID 1224869); also: nearly all actives have a fitted effect of over 50% in size
How it was run: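 Fluorescence intensity, read at 0, 8, 16, 24, 32 and 40 h of compound treatment, reflected dye binding to DNA of dead HEK293 cells; compounds (23 nL, DMSO) were added 5 h after plating cells with reagent.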

[16] = target: Nuclear receptor subfamily 1 group I member 3 (Homo sapiens) (UniProt Q14994); experiment: qHTS assay to identify small molecule antagonists of the constitutive androstane receptor (CAR) signaling pathway (AID 1224838);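 also: HepG2 cells stably expressing hCAR with CYP2B6 luciferase reporter stimulated by CITCO; nearly all actives have a fitted effect of over 40% in size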; also: potency is read from the fitted curve at half-maximal effect
Sequence of Nuclear receptor subfamily 1 group I member 3 (Homo sapiens) (Q14994 whole entry, looked up): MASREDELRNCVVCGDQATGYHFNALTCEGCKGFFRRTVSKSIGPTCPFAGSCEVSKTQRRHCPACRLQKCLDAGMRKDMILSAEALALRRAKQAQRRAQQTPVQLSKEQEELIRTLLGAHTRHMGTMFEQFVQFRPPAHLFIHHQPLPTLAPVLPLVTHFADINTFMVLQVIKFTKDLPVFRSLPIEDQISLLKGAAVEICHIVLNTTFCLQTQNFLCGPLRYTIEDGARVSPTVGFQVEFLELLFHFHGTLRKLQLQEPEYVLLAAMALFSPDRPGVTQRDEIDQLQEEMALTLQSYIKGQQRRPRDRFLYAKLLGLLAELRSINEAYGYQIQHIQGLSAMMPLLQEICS
How it was run: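 Cell line: HepG2 double-stable for hCAR and CYP2B6-2.2kb reporter. Agonist: CITCO, 50 nM final. Compounds: 15 concentrations, 24 h, 37 C. Detection: ONE-Glo luminescence.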

[17] = qHTS assay to identify small molecule agonists of the estrogen related receptor (ERR) signaling pathway from Tox21 library (AID 1224849; calls by dose curve; also: nearly all actives have a fitted effect of over 15% in size); conditions: ERR reporter cell line, ONE-Glo luciferase, 18 h; at 92.4 µM (top of the series) unless noted
How it was run: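 Screening used an NTP-provided ERR luciferase cell line. Compounds in DMSO were added 6 h after seeding and left 18 h at 37 C before a 30 min ONE-Glo step and luminescence reading.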

[18] = qHTS assay to identify small molecule antagonists of the estrogen related receptor signaling pathway with the pleiotropic PPARgamma coactivator (PGC) from Tox21 10K library - cell viability counter screen (AID 1224840; active = well fitted cell-killing curve with a large enough effect in the repeat runs, not every such curve was filed as active; also: nearly all actives have a fitted effect of over 40% in size)
How it was run: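 Following seeding of 2,000 PGC/ERR cells/well and 6 hours' incubation, test compounds were delivered in DMSO. The plates then sat 17.5 hours at 37 C before a fluorogenic live-cell protease reagent (CellTiter-Fluor) was read after 30 min.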

[19] = target: Nuclear receptor subfamily 1 group I member 3 (Homo sapiens) (UniProt Q14994); experiment: qHTS assay to identify small molecule agonists of the constitutive androstane receptor (CAR) signaling pathway (AID 1224839);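 also: HepG2 cells stably carrying human CAR and a CYP2B6 luciferase reporter; nearly all actives have a fitted effect of over 15% in size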
How it was run: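 HepG2-CYP2B6-hCAR cells, 2500/well, 4 h pre-incubation; compounds 15 conc.; PK11195 0.75 uM final; 24 h, 37 C/5% CO2; ONE-Glo luciferase read.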

## CCCCCCCCCCCCCCCCCCCl
[1]
  viability change, negative = cytotoxic: -0.218% [at 8.39 µM]
[2]
  activity change, negative = inhibition: 2.69% [at 10.5 µM]
[3]
  viability change, negative = cytotoxic: 3.36% [at 8.39 µM]
[4]
  activity change, negative = cytotoxicity: 3.1% [at 8.39 µM]
[5]
  activity, negative = inhibition: 20.1% [at 8.39 µM]
[6]
  activation: 1.05% [at 8.39 µM]
[7]
  activation: -0.25% [at 8.39 µM]
[8]
  activity change, negative = cytotoxicity: 0.227% [at 6.97 µM]
[9]
  activation (H2AX phosphorylation): -0.95% [at 14 µM]
[10]
  activation: 0.175% [at 7.01 µM]
[11]
  activity change, negative = cytotoxicity: 2.91% [at 14 µM]
[12]
  activity, negative = inhibition: 23.3% [at 8.39 µM]
[13]
  activity change, negative = cytotoxicity: 1.13% [at 6.97 µM]
[14]
  activity change, negative = cytotoxic: -2.36% [at 6.97 µM]
[15]
  cytotoxicity: 0.805% [at 6.97 µM]

## Cc1c(-c2cccnc2)c2ccccc2n1CCCCC(=O)O
[1]
  Potency: inactive
[2]
  Potency: 39900 nM (active)
[3]
  Potency: inactive
[16]
  Potency: inactive
[5]
  Potency: inactive
[8]
  Potency: inactive
[9]
  Potency: inactive
[10]
  outcome: inactive
[11]
  Potency: inactive
[17]
  activity change, positive = activation: -5.77%
[13]
  outcome: inactive
[14]
  Potency: inactive
[15]
  Potency: inactive

## CCC1=C(C)CN(C(=O)NCCc2ccc(S(=O)(=O)NC(=O)NC3CCC(C)CC3)cc2)C1=O (stereo unspecified)
[1]
  Potency: inactive
[2]
  Potency: inactive
[3]
  Potency: inactive
[18]
  Potency: inactive
[5]
  Potency: inactive
[6]
  Potency: inactive
[7]
  Potency: inactive
[8]
  Potency: inactive
[9]
  Potency: inactive
[10]
  outcome: inactive
[11]
  Potency: inactive
[17]
  activity change, positive = activation: -15.8% [at 42.5 µM]
[13]
  outcome: inactive
[14]
  Potency: inactive
[15]
  Potency: inactive

## CC(C)Oc1ccccc1O
[1]
  Potency: inactive
[2]
  Potency: inactive
[3]
  Potency: inactive
[16]
  Potency: inactive
[19]
  Potency: inactive
[18]
  Potency: inactive
[6]
  Potency: inactive
[7]
  Potency: inactive
[8]
  Potency: inactive
[9]
  Potency: inactive
[10]
  outcome: inactive
[11]
  Potency: inactive
[13]
  outcome: inactive
[14]
  Potency: inactive
[15]
  Potency: inactive

## CC(C)C[C@H](NC(=O)[C@H](Cc1ccccc1)NC(=O)c1cnccn1)B(O)O
[1]
  Potency: 84.1 nM (active)
[2]
  Potency: inactive
[4]
  Potency: 266 nM (active)
[16]
  Potency: 37.6 nM (active)
[19]
  Potency: inactive
[6]
  Potency: inactive
[7]
  Potency: inactive
[8]
  Potency: 21.3 nM (active)
[10]
  outcome: inactive
[17]
  activity change, positive = activation: -63.1% [at 42.5 µM]
[14]
  Potency: 37.9 nM (active)
[15]
  Potency: inactive

## CC(C)=CCC/C(C)=C/C=N/O
[1]
  Potency: inactive
[2]
  Potency: inactive
[4]
  Potency: inactive
[16]
  Potency: inactive
[19]
  Potency: inactive
[18]
  Potency: inactive
[7]
  Potency: inactive
[8]
  Potency: inactive
[9]
  Potency: inactive
[10]
  outcome: inactive
[11]
  Potency: inactive
[13]
  outcome: inactive
[14]
  Potency: inactive
[15]
  Potency: inactive

## OCCCO
[1]
  Potency: inactive
[2]
  Potency: inactive
[4]
  Potency: inactive
[18]
  Potency: inactive
[7]
  Potency: inactive
[8]
  Potency: inactive
[9]
  Potency: inactive
[10]
  outcome: inactive
[11]
  Potency: inactive
[13]
  outcome: inactive
[14]
  Potency: inactive
[15]
  Potency: inactive
